Hit rate of the full screen: of about 330,000 compounds, about 1,900 (0.58%) were called active. Another 4% or so got no clear call; they are omitted. No stated cut-off is given here; in the data, inconclusive means inhibition above about 70% without an active follow-up result; inactive means below that. Not all results are given here. Entries with a potency or affinity are not part of this list.
Experiment: M. tuberculosis growth inhibition, HTS (AID 449762);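 further: bacterial growth assessed after seven days of incubation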
Details: M. tuberculosis H37Rv growth inhibition, 7H9 media; at 25 µM; hits give high values

| Compound | inhibition |
| --- | --- |
| Cc1cccc(NC(=S)NCC(C)CSc2ccc(Cl)cc2)c1 (centres undefined) | 10.5% (inactive) |
| COc1cccc(C2NC(=O)NC(C)=C2C(=O)OCC2CCCCC2)c1 (centres undefined) | -17.1% (inactive) |
| O=C(CSc1cccc(C(F)(F)F)c1)Nc1ccc(Cl)cc1Cl | -3.06% (inactive) |
| COC(=O)[C@H](CC(C)C)NC(=O)N1CCN(c2cccc(C(F)(F)F)c2)CC1 | 1.6% (inactive) |
| COC(=O)[C@@H](NC(=O)N1CCN(c2cccc(C(F)(F)F)c2)CC1)C(C)C | 5.31% (inactive) |
| Clc1ccccc1-c1nnc2n1CCCCC2 | -3.29% (inactive) |
| Oc1ccccc1-c1nnc2n1CCCCC2 | -9.99% (inactive) |
| CCOc1cc(N2CCOCC2)c(OCC)cc1NC(=O)CN1C(=O)NC(C)(C2CC2)C1=O (centres undefined) | 8.07% (inactive) |
| Cc1ccc(C)c(Nc2ccc(C(=O)NCCc3ccccc3)cn2)c1 | 4.16% (inactive) |
| O=C(CCN=C1NS(=O)(=O)c2ccccc21)Nc1ccc(F)cc1Cl | 7.31% (inactive) |
| c1ccc(N2CCN(c3nc4cc5c(cc4s3)OCCO5)CC2)cc1 | 5.85% (inactive) |
| c1ccc2c(c1)CCN(c1nc3cc4c(cc3s1)OCO4)C2 | 38.1% (inactive) |
| COc1ccc(S(=O)(=O)N2CCN(CC(=O)N3CCc4ccccc4C3)CC2)cc1OC | -1.57% (inactive) |
| CCCC(=O)NNC(=O)CC(=O)Nc1ccccc1C(=O)O | 2.33% (inactive) |
| O=C(NC(=S)Nc1cccc2ncccc12)c1ccccc1 | 0.24% (inactive) |
| O=C(NC(=S)Nc1cccc2cnccc12)c1ccccc1 | 5.56% (inactive) |
| CNC(=O)Cc1nc2ccccc2n1CC(=O)Nc1cc(C)cc(C)c1 | -9.59% (inactive) |
| COc1ccc(CN2[C@@H](CC(C)=O)c3cc(C(F)(F)F)ccc3S2(=O)=O)cc1 | -4.65% (inactive) |
| Cc1nnnn1-c1ccc(CC(=O)O)cc1 | -0.97% (inactive) |
| Cc1ccc(CSc2nnc(CCNC(=O)OC(C)(C)C)o2)cc1 | 6.64% (inactive) |

| Compound | inhibition |
| --- | --- |
| CC(C)(C)OC(=O)NCCCCCc1nnc(SCc2ccccc2)o1 | 68.1% (inactive) |
| O=C(/C=C/c1c[nH]c2ccccc12)c1c(O)n(CCc2ccccc2)c(=O)[nH]c1=O | 35.3% (inactive) |
| CCCCn1c(O)c(C(=O)/C=C/c2ccc3c(c2)OCO3)c(=O)[nH]c1=O | 1% (inactive) |
| COCCNC(=O)c1ccc(NC(=O)C2(c3ccccc3)CCCC2)cc1 | 40.9% (inactive) |
| CCn1c(CSCc2ccc(C)cc2)n[nH]c1=S | 3.1% (inactive) |
| CC1(C)CCC[C@]2(C)[C@H]3Cc4cc(O)ccc4O[C@]3(C)CC[C@@H]12 | 6.49% (inactive) |
| Cc1cc(/C=N/n2cnnc2)c(C)n1-c1ccc(Cl)cc1 | -4.08% (inactive) |
| Cc1cc(/C=N/n2cnnc2)c(C)n1-c1ccc(OCc2ccc(F)cc2)cc1 | -2.12% (inactive) |
| O=C(CCCC(=O)OCC(=O)c1ccc(Cl)cc1)NC1CCCCC1 | 30.8% (inactive) |
| COc1ccc(C2(C#N)CCC(=O)N2c2ccccc2)cc1 (centres undefined) | 5.44% (inactive) |
| COC(=O)CCc1sc(Nc2ccccc2)nc1-c1ccc(OC)cc1 | 52.4% (inactive) |
| COc1ccc(Nc2nc(-c3ccc(OC)cc3)c(CCC(=O)O)s2)cc1 | 26.3% (inactive) |
| O=C(CCCN1C(=O)c2ccccc2C1=O)N1CCN(c2ccccn2)CC1 | -8.5% (inactive) |
| Cn1c(=O)c2c(nc(NCC3CCCO3)n2C)n(C)c1=O (centres undefined) | -5.47% (inactive) |
| Cc1ccc(C(=O)c2coc3ccc(O)cc23)cc1 | 2.44% (inactive) |
| C[C@@H](NC(=O)[C@@H]1Cc2ccccc2CN1)C(=O)Nc1ccc2c(c1)OCCO2 | 8.26% (inactive) |
| Cc1[nH]c2ccc(OC(F)(F)F)cc2c1CCNCc1cccc([N+](=O)[O-])c1 | 62.9% (inactive) |
| COc1ccc(CNCCc2c(C)[nH]c3ccc(OC(F)(F)F)cc23)c(OC)c1 | 35.2% (inactive) |
| C(=NC12CN3CN(CN(C3)C1)C2)c1ccc2c(c1)OCO2 | -3.64% (inactive) |
| COC(=O)C1=C(c2ccc(F)cc2OCc2ccccc2)C[C@@H]2CC[C@H]1N2C(=O)NCc1ccc(F)cc1 | -5.1% (inactive) |

| Compound | inhibition |
| --- | --- |
| CC(Sc1nc(-c2ccccc2)nc2c1COC(C)(C)C2)C(=O)N1CCOCC1 (centres undefined) | -20.2% (inactive) |
| O=c1c2cnn(-c3ccccc3)c2nc(-c2cccs2)n1-c1ccc(Br)cc1 | 1.78% (inactive) |
| O=c1oc(-c2cccs2)nc2ccccc12 | -3.68% (inactive) |
| Cc1ccc(-n2c(C)cc(/C=N/NC(=O)c3ccc(CN4CCOCC4)cc3)c2C)cc1 | -0.81% (inactive) |
| COc1cc(NC(=O)Cn2cnc(S(=O)(=O)N3CCOCC3)c2)cc(OC)c1OC | -1.58% (inactive) |
| O=C1C(O)=C(O)C(=O)c2ccccc21 | -1.99% (inactive) |
| O=C1c2ccccc2-c2cccnc21 | -8.77% (inactive) |
| CCC1CCCCN1C(=S)NCc1ccccc1 (centres undefined) | -0.48% (inactive) |
| CN(C)CCOc1cc(Cl)cc(Cl)c1 | 10% (inactive) |
| Cc1nc2c(C(=O)N3CCN(c4ccccn4)CC3)cnn2c(C)c1Cc1cccc(Cl)c1 | 48.5% (inactive) |
| Cc1ccc(C(=O)N/C(=C\c2ccco2)C(=O)NCc2cccnc2)cc1 | -2.29% (inactive) |
| O=C(NCc1cccnc1)/C(=C/c1ccc(-c2cccc(C(F)(F)F)c2)o1)NC(=O)c1ccccc1 | 11.6% (inactive) |
| CCOC(=O)N1CCN(C(=O)CSc2ccc(C(=O)OC)cc2[N+](=O)[O-])CC1 | -7.7% (inactive) |
| Clc1ccccc1Cc1noc(CN2CCN(Cc3ccccn3)CC2)n1 | 2.36% (inactive) |
| CC(C)(C)c1ccc(C(=O)NC2CCS(=O)(=O)C2)cc1 (centres undefined) | 1.38% (inactive) |
| Cc1nn(-c2ccccc2)c(N)c1C(c1ccccc1)c1c(C)nn(-c2ccccc2)c1N | 5.62% (inactive) |
| Cc1ccc(C(c2c(C)nn(-c3ccccc3)c2N)c2c(C)nn(-c3ccccc3)c2N)cc1 | 23.1% (inactive) |
| COc1ccc(OC)c(C(=O)COC(=O)CNC(=O)c2ccccc2)c1 | -2.57% (inactive) |
| O=C(Nc1ccccc1)N1CCCN(c2c(Cl)cncc2Cl)CC1 | 2.69% (inactive) |

— PubChem BioAssay AID449762 (Southern Research Specialized Biocontainment Screening …, 2010)
